Calls of active or inactive are those of the source. Calls come from the whole dose curve; as a rule, active = well fitted curve in the direction sought with a large enough effect; inconclusive = small, poorly fitted or top-dose-only effect, or another doubt; inactive = no such curve, though single readings can be large or run the other way.
Molecular target: Alpha-galactosidase (Coffea arabica) (UniProt Q42656)
Assay: Counterscreen for Glucocerebrosidase Inhibitors: qHTS Assay for Coffee Bean alpha-Galactosidase at pH 4.5 (AID 957)
Settings: purified coffee bean alpha-galactosidase, fluorogenic substrate; series mostly up to 76.9 µM
Description: NIH Chemical Genomics Center [NCGC]
NIH Molecular Libraries Screening Centers Network [MLSCN]
PI Name: Zheng, Wei [NIH]
Alpha-galactosidase is a homodimeric glycoprotein that hydrolyzes the terminal alpha-galactosyl moieties from glycolipids and glycoproteins. Deficiency of this enzyme results in Fabry Disease with progressive accumulation of globotriaosylceramide and other glycosphingolipids in vascular endothelial cells that causes renal failure, myocardial infarction and stroke, and premature death in patients. It has reported that the improper folding and trafficking of alpha-galactosidase resulted from the genetic mutations may account for a significant numbers of Fabry patients. […] We optimized this coffee bean alpha-galactosidase assay in 1536-well plate format as a counter-screen assay for identifying the selective small molecule inhibitors of other lysosomal enzymes.
NCGC Assay Protocol Summary:
This is a fluorogenic enzyme assay with 4-Methylumbelliferyl alpha-D-galactopyranoside as the substrate and green coffee bean […] (from Sigma-Aldrich) as the enzyme preparation. Upon the hydrolysis of this fluorogenic substrate, the resulting product, […]. 4-Methyllumbelliferone, can be excited at 365 nm and emits at 440 nm which can be detected by a standard fluorescence plate reader. Data were normalized to the controls for basal activity (without enzyme) and 100% activity (with enzyme). In the AC50 values were determined from concentration-response data modeled with the standard Hill equation.
Assay buffer: 50 mM citric acid, 0.005% Tween-20, pH 4.5. (pH 5.9 is an optimal condition for this enzyme assay. This assay in pH 4.5 is used for comparison the inhibitor activities with the human alpha-galactosidase assay)
1536-well assay protocol for the coffee bean alpha-galactosidase:
(1) Add 2 ul/well of enzyme (2 nM final)
(2) Add 23 nL compounds in DMSO solution. The final titration was 0.7 nM to 77 uM.
(3) Add 1 ul of substrate (80 uM final)
(4) Incubate at room temperature for 20 min.
(5) Add 2 ul stop solution (1M NaOH and 1M Glycine mixture, pH 10)
(6) Detect the assay plate in a ViewLux plate reader (PerkinElmer) with Ex=365 nm and Em=440nm.
Keywords: Alpha-galactosidase, Fabry Disease, pharmacological chaperone, chaperone therapy, high throughput screening, alpha-galactosidase inhibitor, MLSMR, MLSCN, NIH Roadmap, qHTS and NCGC

Sequence of Alpha-galactosidase (Coffea arabica) (Q42656 whole entry, looked up): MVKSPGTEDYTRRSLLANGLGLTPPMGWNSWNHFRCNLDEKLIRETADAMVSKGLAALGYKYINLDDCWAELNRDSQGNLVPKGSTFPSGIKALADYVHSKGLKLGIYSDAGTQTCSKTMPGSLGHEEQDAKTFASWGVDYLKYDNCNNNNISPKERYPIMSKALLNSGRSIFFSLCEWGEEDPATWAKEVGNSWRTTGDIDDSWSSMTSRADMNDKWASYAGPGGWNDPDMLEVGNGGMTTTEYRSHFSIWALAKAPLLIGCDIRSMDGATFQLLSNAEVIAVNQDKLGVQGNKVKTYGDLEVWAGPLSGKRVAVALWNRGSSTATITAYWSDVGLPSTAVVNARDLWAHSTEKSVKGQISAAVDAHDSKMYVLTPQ

Structure (SMILES)	outcome
NCCCP(=O)(O)O	inactive
c1ccc2c(c1)[I+]c1ccccc1-2	inactive
CCCN(CCC)[C@H]1CCc2c(F)ccc(O)c2C1	inactive
C[N+]1(C)CCC(OC(=O)C(c2ccccc2)c2ccccc2)CC1	inactive
CCCN(CCC)CCc1c[nH]c2ccc(C(N)=O)cc12	inactive
CN1CCc2cccc(Cl)c2CC1	inactive
CCCN(CCC)CCc1ccc(O)c(O)c1	inactive
CN(N=O)c1ccc(O)c(O)c1	inactive
NC(N)=NOCC[C@H](N)C(=O)O	inactive
CCCn1c(C)c(C(=O)c2ccc3ccccc3c2)c2ccccc21	inactive
O=C(O)c1cc[c]([Hg][Cl])cc1	inactive
C[C@H](N)CN1CCc2ccc(Br)cc21	inactive
C[N+]1(C)[C@@H]2CC[C@H]1CC(OC(=O)c1c[nH]c3ccccc13)C2 (stereo not given in full)	inactive
COc1ccc2c(c1)/C(=C/c1cnc[nH]1)C(=O)N2	inactive
Clc1cc(I)cc(Cl)c1NC1=NCCN1	inactive
C[C@@H]1O[C@H](C[N+](C)(C)C)CS1	inactive
O=[N+]([O-])c1ccc2nc(N3CCNCC3)ccc2c1	inactive
CN1CCC(c2c[nH]c3ccc(O)cc23)CC1	inactive
OCc1cnc[nH]1	inactive
O=P(O)(O)C(Cl)(Cl)P(=O)(O)O	inactive

Structure (SMILES)	outcome
O=S1(=O)N(CCN2CC=C(c3c[nH]c4cc(F)ccc34)CC2)c2cccc3c2N1CCC3	inactive
NCCc1c[nH]c2ccc(C(N)=O)cc12	inactive
CN(N=O)c1cc(O)ccc1O	inactive
N#CC(C#N)=Cc1cc(O)c(O)c(O)c1	inactive
O=C1C=CC(=O)C=C1	inactive
C[N+](C)(C)CCOC(=O)CBr	inactive
CNC(=O)OCC[N+](C)(C)C	inactive
NCCc1ccc(S(=O)(=O)F)cc1	inactive
NC(=O)c1cc(N2CC2)c([N+](=O)[O-])cc1[N+](=O)[O-]	inactive
N[C@@H](Cn1oc(=O)[nH]c1=O)C(=O)O	inactive
COc1ccc2[nH]cc(CCN)c2c1	inactive
C[N+]1(C)CCN(c2ccccc2)CC1	inactive
Cc1c2ccncc2c(C)c2c1[nH]c1ccccc12	inactive
CCCN1CCc2cc(O)cc3c2[C@H]1Cc1ccc(O)c(O)c1-3	inactive
CCN(CCCl)Cc1ccccc1Br	inactive
Clc1ccc(N2C[C@H]3CC[C@@H](C2)N3)nn1	inactive
CC(C)NP(=O)(NC(C)C)OP(=O)(NC(C)C)NC(C)C	inactive
CCS(=O)(=O)Nc1cccc(C(=C2CCCCC2)c2cnc[nH]2)c1	inactive
C[N+](C)(C)CC#CCN1CCCC1=O	inactive
CCCN(CCC)C1Cc2cc(OC)c(OC)cc2C1	inactive

Source: PubChem BioAssay (NCATS)
